High-throughput results deposited in PubChem BioAssay by National Center for Advancing Translational Sciences (NCATS).
LMNA splice mod: qHTS Assay for Modulators of Lamin A Splicing | Potency, µM (top dose mostly 46.1 µM), for the others: at the top dose ratio change, negative = inhibition, usual class: inhibitors | AID 1487, 2009 | hit rate 0.01% among 200,000 | HeLa LMNA splicing GFP/RFP minigene ratio, 48 h; active means well fitted inhibition curve with a large enough effect in the signal ratio, with a control signal flat, not every such curve was filed as active; inconclusive means small, poorly fitted or top-dose-only effect, or effect the other way, or a change in a side signal; the % refers to the signal ratio; further: potency means the concentration at half of the fitted maximal effect
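Read-out is the ratio of GFP to DsRed2 object intensity, acquired by 488 nm laser-scanning cytometry on HeLa lamin A-EGFP minigene reporter cells. Compound incubation 48 hrs at 37 °C in Opti-MEM with 2% FBS; DMSO 0.5% final.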
PNC inhibitor: High Content Assay for Compounds that inhibit the Assembly of the Perinucleolar Compartment. PC3M PTB-GFP, PNC prevalence imaging, 16 h; active compounds read low. activity change (PNC), negative = inhibition, % at 10 µM. hit rate 3.1% among 140,000. AID 2417, 2010;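 active means readout at or below -70, meaning at least 70% loss of cells showing the perinucleolar compartment, a nuclear body marking cancer cells; inconclusive means readout between -30 and a set limit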;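 further: plate controls were DMSO wells for no effect and camptothecin positive control wells for full effect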
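PC3M cells stably expressing PTB-GFP, 750–1000 cells/well, treated 16 h at 37 °C with compound (23 nl of library stock), in duplicate. After paraformaldehyde fixation and Hoechst stain, imaged at 20x; PNC prevalence scored by image analysis.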
ALDH1A1 block: qHTS Assay for Inhibitors of Aldehyde Dehydrogenase 1 (ALDH1A1); Aldehyde dehydrogenase 1A1 (Homo sapiens), P00352; Purified ALDH1A1, NADH fluorescence, propionaldehyde substrate; Potency, µM (highest dose often 75.3 µM), inactives show at the highest dose activity, negative = inhibition, usual class: inhibitors; hit rate 7.3% among 220,000; AID 1030, 2008;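 further: potency means the concentration at half of the fitted maximal effect; plate controls were no enzyme wells and a reference inhibitor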
HPGD block: qHTS Assay for Inhibitors of HPGD (15-Hydroxyprostaglandin Dehydrogenase). hit rate 4.3% among 150,000. purified HPGD, NADH fluorescence kinetic, PGE2 substrate. Potency, µM, for the others: at the highest dose activity change, negative = inhibition, most hits filed as inhibitors. 15-hydroxyprostaglandin dehydrogenase [NAD(+)] (Homo sapiens), P15428; further: potency means the concentration at half of the fitted maximal effect
Target sequence (P15428 whole entry, looked up): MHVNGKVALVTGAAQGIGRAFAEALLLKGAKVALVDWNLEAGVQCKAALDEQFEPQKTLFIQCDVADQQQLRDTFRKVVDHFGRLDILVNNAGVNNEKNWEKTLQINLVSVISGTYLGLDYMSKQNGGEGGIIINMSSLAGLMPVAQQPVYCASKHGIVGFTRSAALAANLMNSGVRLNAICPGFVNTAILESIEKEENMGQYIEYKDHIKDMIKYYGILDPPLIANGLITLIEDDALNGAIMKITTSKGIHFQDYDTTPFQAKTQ
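NADH formation kinetics: reaction with 30 uM PGE2 and 1 mM NAD+ (final), 20 nM enzyme, Tris-HCl pH 8 with Tween 20, after 15 min compound preincubation at room temperature. Fluorescence change, last versus first of five reads.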
12-hLO inh: qHTS Assay for Inhibitors of 12-hLO (12-human lipoxygenase) | purified 12-hLO, xylenol orange hydroperoxide absorbance | AID 1452, 2008 | hit rate 0.12% among 150,000 | Polyunsaturated fatty acid lipoxygenase ALOX12 (Homo sapiens), P18054 | Potency, µM (highest dose often 57.1 µM), for inactives: at the top dose activity change, negative = inhibition, usual class: inhibitors; active means well fitted inhibition curve with a large enough effect; inconclusive means small, poorly fitted or top-dose-only effect; further: potency means the concentration at half of the fitted maximal effect; nearly all actives have a fitted effect of over 55% in size
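Purified human 12hLO (150 nM final) was preincubated with compounds for 15 min at room temperature in 25 mM Hepes pH 7.0, 0.01% Triton X-100, then reacted with 40 uM arachidonic acid for 30 min. Hydroperoxide was detected with ferrous iron/xylenol orange.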
The depositor's hits bear a star; ? = inconclusive; nt = not tested or not shown; [ ] = remark or other dose. Only some compounds are listed: those with a hit (about 10% of all), similar ones and a draw of the others. Unless noted, the call rests on the fitted dose curve; in most records, active means well fitted inhibition curve with a large enough effect (not every such curve was filed as active); inconclusive means small, poorly fitted or top-dose-only effect, or another doubt; inactive means no such curve, though single readings can be large or run the other way. Unless noted, on the % scale 0 is the no-effect control and ±100 the full control effect.

SMILES	LMNA splice mod	PNC inhibitor	ALDH1A1 block	HPGD block	12-hLO inh
O=C(COc1ccccc1-c1ccccc1)N/N=C/c1ccc2ccccc2c1	?	-116.4*	-5.3%	-28.6%	1.5%
CCc1cccc(C)c1NC(=O)COCc1cc(-c2ccc3c(c2)OCO3)on1	-15.9%[46 µM]	nt	nt	nt	nt
CCc1ccc(NC(=O)CSc2nc(=O)n(Cc3ccco3)c3c2CCC3)cc1	20.8%[46 µM]	nt	nt	nt	nt
Clc1ccc(Cc2nc(-c3cccnc3)no2)cc1	5.2%	-92.7*	-2.1%	1.2%	-3.0%
Cc1ccccc1Cn1nc(C)c(NC(=O)/C=C/c2cnn(C)c2)c1C	-5.4%	-113.8*	2.4%	0.6%	-0.9%
Cc1ccccc1NS(=O)(=O)c1cc(C(=O)N2CCc3ccccc3C2)ccc1C	?	?	-0.3%	-11.4%	-12.7%
CCN(Cc1ccncc1)Cc1c(O)ccc2cc(Br)ccc12	?	nt	0.562µM*	nt	nt
Cc1onc(-c2c(Cl)cccc2Cl)c1COC(=O)c1ccc(Cl)cc1[N+](=O)[O-]	nt	nt	-5.6%	nt	nt
O=S(=O)(Nc1ccc2c3c(cccc13)CC2)c1ccc(F)cc1	?	-15.6	12.6µM*	-15.3%	-1.2%
COc1ccc(-c2csc(N3CCN(C(=O)c4ccccc4)CC3)n2)cc1	?	3.9	?	-14.4%	-3.6%
CC(C)(C)C(=O)Nc1ccc2nc(SCC(=O)N3CCc4ccccc43)sc2c1	-8.7%[46 µM]	nt	nt	nt	nt
O=C(C1CCCCN1S(=O)(=O)c1ccccc1)N1CCN(C(c2ccccc2)c2ccccc2)CC1 (stereo unspecified)	?	?	-9.2%	-26.8%	-1.8%
CCCNC(=O)c1ccc2c(c1)nc1n2CCCCC1	13.9%[46 µM]	nt	nt	nt	nt
CCC/C=C(\CCC)C(NC(=O)c1cccs1)c1ccc(C(F)(F)F)cc1 (stereo unspecified)	nt	nt	1.9%	-9.5%	0.5%
Cc1ccc(C)c(N(CC(=O)N/N=C/c2ccc(-c3ccc([N+](=O)[O-])cc3)o2)S(=O)(=O)c2ccccc2)c1	6.9%	?	?	-20.2%	-10.9%
O=C1CCCC2=C1C(c1ccc(Cl)cc1)N1C(=O)CCSC1=N2 (stereo unspecified)	-13.9%	-100.0*	4.5%	?	-6.1%
COC(=O)c1c(NC(=O)CC2SC(N)=NC2=O)sc2c1CCCC2 (stereo unspecified)	-15.9%	47.7	25.1µM*	-14.6%	1.2%
CCOC(=O)c1sc(/N=C/c2c(C)[nH]n(-c3ccccc3)c2=O)c(C#N)c1C	0.9%	-112.1*	-4.1%	-19.4%	-6.0%
O=S(=O)(Nc1ccc2c(c1)OCCO2)c1cccs1	-8.7%	38.3	-4.3%	14.1µM*	1.4%
O=C(Nc1ccc(F)cc1)C1=CC(=O)N2CCN=C2S1	-19.3%[46 µM]	nt	15.8µM*	nt	nt
Cc1noc(C)c1-c1nc(NC2CCNCC2)c2ccccc2n1	?	nt	-0.6%	nt	nt
Cc1ccc(/C=C/C(=O)O)cc1S(=O)(=O)N(CCO)CCO	-1.6%	-103.1*	7.9%	-2.0%	3.5%
O=C(NCc1cccnc1)c1ccc([N+](=O)[O-])o1	?	nt	8.2%	nt	nt
Clc1ccc(NNc2ccnc3cc(Cl)ccc23)cc1	-0.8%	-13.6	-7.8%	-18.6%	-5.8%
CC1CCCN(C(=O)C2CCN(CC(C)c3ccccc3)CC2)C1 (stereo unspecified)	0.7%	11.7	?	22.4µM*	-1.8%
Cc1ccc(N2C(=O)c3cccc4cccc(c34)C2=O)cc1	nt	nt	-9.3%	nt	nt
CCOc1ccc(C2=Nn3c(nnc3-c3ccccc3OC)SC2)cc1	?	-86.1*	5.1%	-11.2%	-8.3%
CC(C)(C)OC(=O)N1CCC[C@H]1c1nnc(SC/C=C/c2ccccc2)o1	?	1.3	22.4µM*	nt	-7.1%
Cc1c(NC(=S)Nc2ccccc2C(F)(F)F)cccc1[N+](=O)[O-]	-1.7%	?	22.4µM*	nt	5.4%
CN(C)CCCNC(=O)CC(c1ccc(F)cc1)c1ccco1 (stereo unspecified)	2.5%	?	4.6%	-3.6%	1.1%
